# Compound activity deposited in PubChem by National Center for Advancing Translational Sciences (NCATS).
# Compounds with a hit are over-represented: about 19% of the library has one in this group of screens.
# HT1080 IDH1KD tx = toxicity to HT-1080 IDH1 knockdown cells (counter line) | HT-1080 IDH1 knockdown viability, ATP luminescence, 48 h | Potency, µM (series often up to 46.1 µM), for the others: at the top dose activity, negative = toxicity, actives largely listed as cytotoxic | actives 2% (n = 360,000) | AID 686971;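 note: 0% = DMSO wells and -100% = cell-free medium wells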
#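 CellTiter-Glo luminescence after 48 h compound exposure at 37 degrees C of IDH1-knockdown HT-1080 cells in 5% FBS RPMI. %Activity scaled between DMSO wells and cell-free media wells, with curves fitted and assigned curve classes.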
# KB-V1 MDR tox = KB-V1 MDR subline cytotoxicity | KB-V1 MDR cells viability, CellTiter-Glo, 72 h | Potency, µM (highest dose often 46.1 µM), most hits filed as cytotoxic | actives 3.4% (n = 400,000) | AID 1347076; note: nearly all actives have a fitted effect of over 60% in size
#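 KB-V1, DMEM (no phenol red) + 10% FBS; cpd pin-transferred, titration series; 72 h, 37 degrees C; CellTiter-Glo, luminescence. Data normalized, curve-fit.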
# KB-3-1 tox = kills parental KB-3-1 adenocarcinoma cells. KB-3-1 viability, CellTiter-Glo ATP luminescence, 72 h. Potency, µM (top dose mostly 46.1 µM), hits mostly cytotoxic. actives 1.4% (n = 400,000); note: nearly all actives have a fitted effect of over 60% in size
#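 Multi-concentration cytotoxicity screen in KB-3-1 cells grown in DMEM lacking phenol red with 10% FBS. After 72 h at 37 °C with compound, ATP-dependent luminescence was recorded.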
# TDP1 cell noCPT = qHTS for Inhibitors of human tyrosyl-DNA phosphodiesterase 1 (TDP1): qHTS in cells in absence of CPT. actives 15% (n = 420,000). DT40 Tdp1-/- hTDP1 cells, no CPT, ATP luminescence, 48 h. Potency, µM (doses to about 46.2 µM), for inactives: top-dose activity change, negative = growth inhibition, actives largely listed as inhibitors. AID 686978, 2013; note: nearly all actives have a fitted effect of over 55% in size
#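 No-CPT arm: Tdp1-/-;hTDP1 DT40 cells (400/well) plus compounds, incubated ≥48 hr at 37 °C. Readout CellTiter-Glo luminescence.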
# TDP1 cell CPT = growth inhibition of DT40 Tdp1-/-;hTDP1 cells with camptothecin (screen for TDP1 inhibitors) | chicken DT40 Tdp1-/-;hTDP1 cells + 20 nM CPT, ATP luminescence, 48 h | Potency, µM (titrated, usually from 46.2 µM), without a hit: at the highest dose activity change, negative = growth inhibition, most hits filed as inhibitors | actives 12% (n = 420,000); note: nearly all actives have a fitted effect of over 55% in size
#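 Cell growth measured by CellTiter-Glo luminescence after a minimum 48 h, 37 C compound exposure with 20 nM CPT in Tdp1-knockout DT40 cells stably expressing hTDP1, seeded 400/well; qHTS titration format.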
# HT1080-NT tox = kills 2HG-producing HT-1080-NT fibrosarcoma cells. HT-1080-NT fibrosarcoma viability, CellTiter-Glo ATP luminescence, 48 h. Potency, µM (series often up to 46.1 µM), for the others: at the top dose activity, negative = less viability, actives largely listed as cytotoxic. actives 1.6% (n = 360,000). AID 686970;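 note: NT is the 2HG producing partner of a matched IDH1 knockdown line; 0% = DMSO-treated cells and -100% = media-only wells without cells; nearly all actives have a fitted effect of over 55% in size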
#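 Fibrosarcoma NT cells, 750 per well in 5% FBS RPMI, were exposed to compound for 48 hours. Viability: CellTiter-Glo luminescence.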
# Active calls of the source: *; i = inactive; ? = inconclusive; / = no result given; [ ] = remark or other dose. Calls come from the whole dose curve; as a rule, active = well fitted curve in the direction sought with a large enough effect; inconclusive = small, poorly fitted or top-dose-only effect, or another doubt; inactive = no such curve, though single readings can be large; an effect the other way counts as inactive or inconclusive. Unless noted, % is set by controls: 0 for no effect and ±100 for the full control effect; potency is the fitted concentration of half-maximal effect.
SMILES,HT1080 IDH1KD tx,KB-V1 MDR tox,KB-3-1 tox,TDP1 cell noCPT,TDP1 cell CPT,HT1080-NT tox
CCOC(=O)c1c(NC(=O)/C=C/c2ccc(C(C)C)cc2)sc2c1CCC2,/,/,/,6%,2%,/
O=C1c2cccc3cccc(c23)C(=O)N1CCCN(C(=O)c1cccs1)c1cccc(F)c1,-13%,?,i,16µM*,?,-1%
OC(COCC(F)(F)C(F)(F)C(F)(F)C(F)F)Cn1c2ccccc2c2ccccc21 (configuration not stated),-23%,i,?,8.2µM*,13µM*,?
CCc1nnc(SCC(=O)Nc2ccc(F)cc2F)c2cc3sc(C)cc3n12,/,?,i,-14%,-2%,/
O=C(Nc1nc(-c2ccccc2)cs1)c1ccco1,2%,i,i,?,?,6%
COC(C[C@H]1O[C@H]1C(=O)[C@@H](C)OCc1ccccc1)OC,15%,i,i,?,10µM*,18%
Cc1ccc(C(=O)COC(=O)c2cccc([N+](=O)[O-])c2)s1,4%,?,i,10%,5%,5%
CCC(CC)NC(=O)CON=C1c2ccccc2-c2ccccc21,-22%,23µM*,i,16µM*,21µM*,-28%
CCc1nc2c(OCC(=O)N3CCOCC3)cccn2c1N(C)C(=O)COc1ccccc1,19%,i,i,-4%,5%,8%
Cc1cccc(C(=O)N2CCN(c3ccc(C(F)(F)F)cn3)CC2)c1C,-4%,i,i,21µM*,13µM*,-8%
Cc1ccc2cccc(OCC(=O)N(C)CC(=O)Nc3ccc(F)cc3)c2n1,-7%,i,i,-8%,-20%,0%
COc1ccc(-c2nnc(SC(C)C(=O)NCc3ccc4c(c3)OCO4)n2Cc2ccco2)cc1 (configuration not stated),-7%,i,i,15µM*,?,-1%
O=C(CCNC(=O)C1CCN(S(=O)(=O)c2ccccc2)CC1)NCCc1cccc(F)c1,0%,?,i,26µM*,?,1%
CN1C(=O)c2c(sc3c2CC(C)(C)SC3)N2CCN=C12,-7%,?,i,21µM*,21µM*,-5%
O=C(CCC1CCCCC1)Nc1ccccc1-c1ccccc1,2%,?,i,-18%,-3%,3%
CCN(C(=O)COC(=O)/C=C/c1ccccc1Cl)c1c(N)n(Cc2ccccc2)c(=O)[nH]c1=O,-18%,i,i,?,?,-2%
Cc1ccc(NC(=O)CN2C(=O)CCn3nc(-c4cccn4C)cc32)c(Cl)c1,/,i,i,?,?,/
N#Cc1cccnc1Oc1ccccc1,15%,i,i,-16%,-19%,13%
COc1ccccc1NC(=O)c1sc2nc(C)c(C(=O)Nc3ccc(C)cc3C)c(-c3ccccc3Cl)c2c1N,/,/,/,-10%,3%,/
CCN(CC)S(=O)(=O)c1ccc(/C=C/C(=O)OCC(=O)N(C(C)C)C(C)C)cc1,13%,i,i,-1%,9%,1%
COc1ccc(C2Nc3ccc(NC(C)=O)cc3C(=O)N2Cc2ccccc2)cc1COc1ccc(NC(C)=O)cc1 (configuration not stated),14%,/,/,18µM*,?,11%
COCCNC(=O)C(c1ccc(Cl)cc1)N(CCOC)C(=O)CCC(=O)Nc1ccccn1 (configuration not stated),27%,i,i,-4%,-23%,?
O=c1c2sccc2nc(SCc2cc(=O)n3cc(Br)ccc3n2)n1Cc1ccccn1,-1%,?,?,21µM*,21µM*,3%
CN(CC(=O)Nc1cccc(F)c1)C(=O)c1cn(-c2ccccc2)nc1-c1cccs1,-10%,?,?,13µM*,?,-10%
Cc1ccc(Nc2nc3ccc(Cl)cc3n3cnnc23)cc1F,14%,i,i,?,-19%,27%
SMILES,HT1080 IDH1KD tx,KB-V1 MDR tox,KB-3-1 tox,TDP1 cell noCPT,TDP1 cell CPT,HT1080-NT tox
COc1ccc(OC)c(-c2csc(NC(=O)COC(=O)c3ccc(NC(=O)CC#N)cc3)n2)c1,8%,i,i,?,-28%,12%
COc1ccc(C=O)cc1COc1ccc(Cl)cc1[N+](=O)[O-],?,?,?,21µM*,?,-7%
CCS(=O)(=O)N1CCc2cc(C(=O)Nc3ccc(OC)cc3OC)ccc21,/,i,i,16µM*,?,/
CC1CCCN(C(=S)Nc2ccc3nc4n(c(=O)c3c2)CCCCC4)C1 (configuration not stated),11%,i,i,-30%,-14%,12%
Cn1cccc1/C=N/NC(=O)c1cc2ccccc2cc1O,-25%,i,i,21µM*,-27%,-26%
CC(C)(C)C(=O)NNC(=O)C1CC1(c1ccccc1)c1ccccc1 (configuration not stated),10%,i,i,-6%,-1%,3%
CC(C)OCCCNC(=O)c1cc2c(-c3ccc(Cl)cc3)nn(C)c2s1,/,/,/,21µM*,?,/
Fc1ccc(CNc2ccn3nc(-c4ccccc4)cc3n2)cc1,?,i,i,?,?,?
Cc1ccc(/C=N/n2c(-c3ccc(Cl)cc3)n[nH]c2=S)s1,-5%,i,i,16µM*,?,3%
CCOc1ccccc1NC(=O)C1CCCN1S(=O)(=O)c1ccc2c(c1)C(C)(C)C(=O)N2C (configuration not stated),/,i,i,?,?,/
O=C(NC1CCCC1)c1ccc(CS(=O)(=O)Cc2ccccc2F)o1,0%,i,i,-11%,-7%,1%
O=C(NC1CCCC1)C(c1ccccc1)n1c(-c2cccs2)nc2ccccc21 (configuration not stated),-2%,?,?,?,?,-4%
COc1ccccc1/C=C/c1nc(C#N)c(N(C)C)o1,5%,i,i,16µM*,?,5%
CC(=O)N1c2ccc(S(=O)(=O)N(C)CC(=O)N(Cc3ccccc3)C(C)C)cc2CC1C (configuration not stated),/,i,i,?,?,/
Cc1c(C)c2c(OCC(=O)N3CCC(C(N)=O)CC3)cc3c(c2oc1=O)CCC(C)(C)O3,-8%,i,i,?,-26%,-5%
O=C(c1ccccc1Br)N1CCC(c2nc3ccccc3s2)CC1,-1%,i,i,29µM*,?,-3%
O=C(CSc1ncccn1)N1CCN(C(c2ccccc2)c2ccccc2)CC1,13%,18µM*,i,?,?,?
Cc1ccc(S(=O)(=O)N2CCCCC2)cc1NC(=O)COC(=O)C1=COCCO1,7%,i,i,-7%,-4%,11%
